About 83,000 compounds went through this panel and 20% of them were active in at least one assay; those are over-represented in the sample as a whole.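 Single-dose data. Exposure time 48 hours. Values below 10 considered active.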 Unmarked numbers belong to inactive results. Activity calls are given as the source filed them.
Experiments:
Experiment in all cases: NCI-60 one-dose screen, 48 h (100 = growth as untreated, 0 = no growth, -100 = all killed)
Conditions in all cases: 10 µM
DU-145 prostate = tested on: DU-145 prostate
K-562 leukemia = tested on: K-562 leukemia
MALME-3M melanoma = tested on: MALME-3M melanoma
MDA-MB-231 breast = tested on: MDA-MB-231 breast
RXF 393 renal = tested on: RXF 393 renal
SF-268 CNS = tested on: SF-268 CNS
SF-295 CNS = tested on: SF-295 CNS
SF-539 CNS = tested on: SF-539 CNS
UACC-257 melanoma = tested on: UACC-257 melanoma
M14 melanoma = tested on: M14 melanoma
HCT-15 colon = tested on: HCT-15 colon
HT29 colon = tested on: HT29 colon
SNB-75 CNS = tested on: SNB-75 CNS
SNB-19 CNS = tested on: SNB-19 CNS
U251 CNS = tested on: U251 CNS
PC-3 prostate = tested on: PC-3 prostate
SK-MEL-5 melanoma = tested on: SK-MEL-5 melanoma
UACC-62 melanoma = tested on: UACC-62 melanoma
LOX IMVI melanoma = tested on: LOX IMVI melanoma
SK-MEL-28 melanoma = tested on: SK-MEL-28 melanoma

Compound	growth (DU-145 prostate)	growth (K-562 leukemia)	growth (MALME-3M melanoma)	growth (MDA-MB-231 breast)	growth (RXF 393 renal)	growth (SF-268 CNS)	growth (SF-295 CNS)	growth (SF-539 CNS)	growth (UACC-257 melanoma)	growth (M14 melanoma)	growth (HCT-15 colon)	growth (HT29 colon)	growth (SNB-75 CNS)	growth (SNB-19 CNS)	growth (U251 CNS)	growth (PC-3 prostate)	growth (SK-MEL-5 melanoma)	growth (UACC-62 melanoma)	growth (LOX IMVI melanoma)	growth (SK-MEL-28 melanoma)
O=C1/C=C/[C@@H](O)[C@@H]2C[C@@H](O)C[C@H]2/C=C/CCC[C@H](CCc2ccc(C(F)(F)F)cc2)O1	19.5%	11.7%	-13.9% (active)	-84% (active)	-31.6% (active)	4.75% (active)	11.4%	25.2%	10.5%	7.65% (active)	-3.05% (active)	-36.7% (active)	-13.5% (active)	17.6%	12.1%	8.76% (active)	-87.2% (active)	6.89% (active)	-71.8% (active)	2.07% (active)
Cc1cc(SC#N)cc(C(C)(C)C)c1O	110%	91.3%	85.8%	113%	118%	103%	102%	95.6%	94.1%	90.3%	103%	91.4%	92.4%	113%	91.4%	66.8%	101%	–	100%	105%
CCCN(CCC)C(=O)[C@H](CC)[C@@H]1CC[C@@H](C)[C@@H]([C@H](C)[C@@H](O)[C@@H](C)C(=O)[C@H](CC)C2O[C@]3(C=C[C@@H](O)[C@]4(CC[C@@](C)([C@H]5CC[C@](O)(CC)[C@H](C)O5)O4)O3)[C@H](C)C[C@@H]2C)O1 (some centres undefined)	31.5%	10.4%	-13.3% (active)	-40.3% (active)	-6.32% (active)	24.5%	-5.79% (active)	8.44% (active)	8.4% (active)	13.9%	-9.51% (active)	7.02% (active)	-12.8% (active)	17.8%	21.5%	6.69% (active)	-92.4% (active)	14.9%	1.21% (active)	24.2%
C=CCN(CC=C)C(=O)[C@H](CC)[C@@H]1CC[C@@H](C)[C@@H]([C@H](C)[C@@H](O)[C@@H](C)C(=O)[C@H](CC)C2O[C@]3(C=C[C@@H](O)[C@]4(CC[C@@](C)([C@H]5CC[C@](O)(CC)[C@H](C)O5)O4)O3)[C@H](C)C[C@@H]2C)O1 (some centres undefined)	53.7%	14.3%	-22.4% (active)	-36.3% (active)	-1.56% (active)	41.7%	-16% (active)	29.1%	7.88% (active)	17.9%	4.64% (active)	9.13% (active)	-7.45% (active)	14.2%	18.9%	2.56% (active)	-85.2% (active)	14.3%	17%	33.9%

Reference: PubChem BioAssay (NCI)
